Compounds without any hit were thinned out: in the full panel of roughly 83,000, 20% have a hit.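 Single-concentration screen, 48 h exposure, 96-well plates. Endpoint: percent growth. Below 10 = active.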 A number with no mark means an inactive call. Activity calls are given as the source filed them.
Key:
Assay in all cases: NCI-60 one-dose screen, 48 h (100 = growth as untreated, 0 = no growth, -100 = all killed)
Conditions in all cases: 10 µM unless noted
DU-145 prostate = test system: DU-145 prostate
K-562 leukemia = test system: K-562 leukemia
MALME-3M melanoma = test system: MALME-3M melanoma
MDA-MB-231 breast = test system: MDA-MB-231 breast
RXF 393 renal = test system: RXF 393 renal
SF-268 CNS = test system: SF-268 CNS
SF-295 CNS = test system: SF-295 CNS
SF-539 CNS = test system: SF-539 CNS
UACC-257 melanoma = test system: UACC-257 melanoma
M14 melanoma = test system: M14 melanoma
HCT-15 colon = test system: HCT-15 colon
HT29 colon = test system: HT29 colon
SNB-75 CNS = test system: SNB-75 CNS
SNB-19 CNS = test system: SNB-19 CNS
U251 CNS = test system: U251 CNS
PC-3 prostate = test system: PC-3 prostate
SK-MEL-5 melanoma = test system: SK-MEL-5 melanoma
UACC-62 melanoma = test system: UACC-62 melanoma
LOX IMVI melanoma = test system: LOX IMVI melanoma
SK-MEL-28 melanoma = test system: SK-MEL-28 melanoma

Row | Compound | growth (DU-145 prostate) | growth (K-562 leukemia) | growth (MALME-3M melanoma) | growth (MDA-MB-231 breast) | growth (RXF 393 renal) | growth (SF-268 CNS) [%] | growth (SF-295 CNS) | growth (SF-539 CNS) | growth (UACC-257 melanoma) | growth (M14 melanoma) | growth (HCT-15 colon) | growth (HT29 colon) [%] | growth (SNB-75 CNS) | growth (SNB-19 CNS) [%] | growth (U251 CNS) | growth (PC-3 prostate) [%] | growth (SK-MEL-5 melanoma) | growth (UACC-62 melanoma) | growth (LOX IMVI melanoma) | growth (SK-MEL-28 melanoma)
1 | COc1ccc(/C=C/C(=O)c2ccc(NC(=O)CSc3nnc(-c4ccc(OC)c(OC)c4)n3-c3ccccc3)cc2)cc1 | 40.8% | 8.42% (active) | -75% (active) | 1.36% (active) | 94.4% | 80.6 | 91.4% | 87.5% | 90% | 36.2% | 4.42% (active) | 43.7 | 63.3% | 60.5 | -9.68% (active) | 53.1 | 73.4% | 68.4% | -87.5% (active) | 95.8%
2 | N#Cc1c(-c2ccc(F)cc2)nc(N/N=C/c2c[nH]c3ccccc23)nc1N1CCOCC1 | 46.6% | 5.72% (active) | -63.5% (active) | 53.1% | -34.2% (active) | 68.8 | -17.4% (active) | 52.8% | -48.8% (active) | -0.73% (active) | 8.42% (active) | 18 | 62.5% | 89.7 | 32.2% | 49.9 | 37.1% | 61.8% | 20.6% | 4.29% (active)
3 | C=C(C)[C@@H]1CC[C@]2(C(N)=O)CC[C@]3(C)[C@H](CC[C@@H]4[C@@]5(C)CCCNC(C)(C)[C@@H]5CC[C@]43C)[C@@H]12 | 92.4% | 7.26% (active) | 75% | 62.4% | 72.4% | 85.8 | 80.9% | 65.4% | 57.6% | 86.8% | 50.2% | 16.4 | 76% | 87.3 | 58.7% | 50.3 | 67.2% | 87.4% | 76.9% | 85.1%
4 | CCOC(=O)c1c(-c2ccc(O)cc2)c(C#N)c2c(C#N)c(N)nn2c1N | 83% | 19.8% | 39.4% | 67% | 76.2% | 71.8 | 79.9% | 66.9% | 93% | 45.2% | 76% | 43 | 65.7% | 74.8 | 63.3% | 68.9 | 52.9% | 36.9% | 55.2% | 68.6%
5 | COC(=O)/C=C/c1cc(OC)c2c(c1)[C@@H](C(=O)OC)[C@H](c1ccc(OC)c(OC)c1)O2 | 14% | 10.8% | 44.3% | 53.4% | -12.2% (active) | 59.6 | 18.4% | -7.1% (active) | 44.7% | 2.02% (active) | 32.2% | 11 | -3.43% (active) | 35 | 25.1% | 32.9 | 9.73% (active) | 33.6% | 51.1% | 63.4%
6 | CC(C)(C)c1nn(-c2ccccc2)c2c1COCN2Cc1ccc(Cl)cc1 | 103% | 47.5% | 90.2% | 95.1% | 100% | 103 | 95.9% | 83.6% | 114% | 91.8% | 96% | 65.7 | 95.1% | 92.4 | 90.3% | 63.6 | 82.2% | 72.8% | 85% | 100%
7 | Cc1ccn2c3c(c(C(=O)O)c2c1)C(=O)c1ccccc1C3=O | -55.7% (active) | 85.4% | -62.7% (active) | 77.2% | 56.9% | 80.3 | 26.9% | 65.8% | 56.4% | -43.5% (active) | 58.8% | 39.5 | 87.8% | 50.4 | 74.9% | 84.8 | -98.9% (active) | 0.126% (active) | 48.9% | 46%
8 | COc1cc2nc3c(=O)n(-c4ccc(C#N)cc4)cnn3c(=O)c2cc1OC | 103% | 106% | 87.5% | 103% | 100% | 88.5 | 99.8% | 94.9% | 110% | 94.1% | 100% | 100 | 73.9% | 97.7 | 102% | 98.3 | 96.1% | 95.1% | 95.4% | 99.8%
